Reference: ChEMBL document CHEMBL4513216, “Probing the Open Global Health Chemical Diversity Library for Multistage-Active Starting Points for Next-Generation Antimalarials” (ACS Infect Dis, 2020)
Out of some 69,000 compounds screened, about 8,600 (12%) showed an effect of 50% or more. The sample as a whole holds a higher share of strong results than the screen did.

System: Plasmodium berghei
Experiment: Screen against P. berghei liver stage (PbLuc), transformed with Luciferase, at 10uM
Assay type: functional, HepG2
Details: tested at 10 uM

Structure (SMILES) | INHIBITION
Cc1cnc(C(=O)N2CCC3(CCN(Cc4ccccn4)C3=O)C2)cn1 (stereo not drawn) | -39.2%
Cn1cc(CN2CCOCC3(C2)CN(c2ccccc2)C(=O)CO3)cn1 (stereo not drawn) | 17.1%
Cc1cnn(CC2CN(Cc3nccn3CC(F)(F)F)CCO2)c1 (stereo not drawn) | 29.7%
Cc1cc(C)cc(NS(=O)(=O)c2cc3c(c(C(=O)O)c2)OCCO3)c1 | 57.2%
CCc1nc(C)c(C(=O)NCC2COc3cc(OC)ccc3C2)o1 (stereo not drawn) | 53.2%
CN(C)C(=O)N1CCN(C(=O)c2cccc(Cl)c2)CC2(CNC(=O)C2)C1 (stereo not drawn) | 79.6%
CN(C)c1cc(C(=O)NCc2cccnc2-n2cncn2)ccn1 | 83.7%
CC1CCCN(Cc2ccc(C(N)=O)cc2)C1 (stereo not drawn) | 50.5%
CN(C)C(=O)N1CCN(C(=O)c2ccc(Cl)c(Cl)c2)C(C)(C)C1 | 14.1%
c1ccc(-c2nc(CNC3CCCN(c4cccnn4)C3)no2)cc1 (stereo not drawn) | 48.4%
Cc1cc2cccc(C(=O)N3CCOC4(CNCCOC4)C3)c2o1 (stereo not drawn) | 30.5%
O=C(NC1CCCc2c1[nH]c1ccc(F)cc21)c1n[nH]c2c1CCCC2 (stereo not drawn) | -8.99%
NC(=O)C(NC(=O)COC1CCCC1)c1ccccc1 (stereo not drawn) | 45.3%
CCc1ccc(CN2CC[C@H]3C[C@H](c4nnc(C)[nH]4)O[C@@H]3C2)o1 | -11.5%
Cc1noc(C)c1CN1C(=O)[C@@H]2CC[C@H]1CN(Cc1cccc(O)c1)C2 | -77.6%
CC(C)c1nccn1C1CCCN(C(=O)c2cc(C(N)=O)cs2)C1 (stereo not drawn) | 35.3%
COCCNC(=O)N1CCN(C(=O)Cc2ccccc2F)CC1 | -63.6%
Cc1cc(C(=O)N2C[C@@H]3COC[C@]3(CN(C)C)C2)c(C)o1 | 25.1%
COCc1nn(C(C)C)c2c1CCN(Cc1ccsc1)C2 | -21.1%
CNC(=O)C1Cn2ccnc2C2(CCN(C(=O)c3ccoc3C)CC2)O1 (stereo not drawn) | -7.7%
NCCCC(=O)NCC1(O)CCCN(c2ccnc3cccnc23)C1 (stereo not drawn) | 4.35%
O=C(C1CCCO1)N1CCc2onc(-c3ccc(Cl)cc3)c2C1 (stereo not drawn) | 59.1%
COc1ccc2c(c1)OCC(CNC(=O)c1ccc3[nH]nnc3c1)C2 (stereo not drawn) | 4.52%

Structure (SMILES) | INHIBITION
Cc1noc(C)c1CS(=O)(=O)Cc1nc(C2CC2)no1 | 21.6%
Cc1cccc(SC2CCN(C(=O)CCCn3cnnn3)CC2)c1 | 43.8%
CC(C)CCn1c(=O)n(CCn2cccc2)c2cc(C(=O)O)cnc21 | 36.7%
Cc1nn(C)c(C)c1-c1ccc(=O)n(C(C)C(=O)NC(C)(C)C)n1 (stereo not drawn) | 4.02%
Cc1nn(-c2ccccc2)c(C)c1-c1ccnc(N2CCCOCC2)n1 | -54.3%
CSc1ccc(CNC2CCCc3c2cnn3C)cc1 (stereo not drawn) | -46.8%
NC(=O)CNC(c1ccccc1)c1ccccc1 | 6.67%
Cc1occc1C(=O)N1C[C@H]2CCCC(OCc3cccnc3)[C@H]2C1 (stereo partly drawn) | 30.3%
Cc1nnsc1CNC(=O)CSCc1ccccc1Cl | 10.8%
Cc1noc(C)c1CN1CC[C@@H](OCC2CC2)[C@@H](Cc2ccccc2)C1 | 73.4%
CCc1nc(CN2CCCC(NCc3nc(C)c(C)o3)C2)no1 (stereo not drawn) | -2.19%
Cc1nc2ccccc2nc1CN(C)CC1CCCN1c1cccnn1 (stereo not drawn) | 10.2%
C=C(C)CN1CCC(NC(=O)Nc2ccc(F)c(C(=O)NC)c2)CC1 | 52.6%
Cc1ccc(NC2(C(=O)NCc3c(C)n[nH]c3C)CCCC2)cc1 | 11.6%
CCc1ncc(C(=O)NC(C)(C)C(=O)OC)s1 | 40.6%
Cc1nc2ccc(C(=O)N3CCn4c(nnc4C4CC4)C3)cc2nc1C | 48.6%
CS(=O)(=O)NCc1cccc(COC2CCCCC2)c1 | 9.63%
CNC(=O)NCC1CCC2(CCN(c3ncccn3)CC2)CO1 (stereo not drawn) | 15.8%
CCOc1ncccc1NC(=O)NC1CCN(C(=O)C2CC2)CC1 | 41.2%
Cc1cc(C(=O)N2CCN(C(=O)CCC3CCCCC3)CC2)n(C)n1 | 56.5%
OC1(CN2CCCCC2)CCN(c2cc(C(F)(F)F)ccn2)C1 (stereo not drawn) | 33.9%
Cc1cnn(CC2CCCN2C(=O)Cc2ccc(C)nc2)c1 (stereo not drawn) | 17.4%
O=C1CCC2(CCCN(C(=O)Cc3cccnc3)C2)N1 (stereo not drawn) | 0.112%

Structure (SMILES) | INHIBITION
CC(NC(=O)NCCn1ccnc1)c1nncn1C (stereo not drawn) | 39.3%
c1ccc(COC[C@H]2CC[C@H]3[C@H](CCN3Cc3ccccn3)O2)nc1 | 50.9%
CC(CC(=O)O)CC(=O)Nc1sc2c(c1C(N)=O)CCc1ccccc1-2 (stereo not drawn) | 27.5%
CN1CCN(CC2CC2)C(=O)c2cnc(N3CCOCC3)nc21 | 26.3%
Cc1ccc(NCc2ccc(C#N)cc2)c(CN(C)C)c1 | 86.7%
COCCN1CCC2(CC1)CC(c1cccnc1)C(=O)N2C (stereo not drawn) | 26.5%
CCc1cc(O)nc(C2CCCN2C(=O)c2cc(C)no2)n1 (stereo not drawn) | 26.9%
CC(=O)N1CCN(Cc2ccc(F)cc2)CC2(CC(=O)N(C)C2)C1 (stereo not drawn) | -6.05%
Cc1nc[nH]c1CN1C[C@H]2CC[C@@H](C1)N(C(=O)CCn1cncn1)C2 | 40.2%
CC(C)(C)NC(=O)CNc1ncccn1 | -1.85%
Cc1nnsc1CN1C[C@@H]2CC[C@H]1CN(Cc1ccccn1)C2 | -15.3%
O=C(NCc1ccncc1)c1nc2c(o1)CN(C(=O)c1cccnc1)C2 | 29%
CC(C(=O)N1CCCCCC1)N1CCN(Cc2nccn2C)CC1 (stereo not drawn) | 37.4%
CC(C)N1CCOCC2(CCN(c3cnccn3)CC2)C1 | 35.8%
COCCCN1CC2(CCN(Cc3cc(C(C)C)no3)CC2)CC1=O | 41.2%
CCCS(=O)(=O)N1CCN(c2ccnc(N3CCCCC3)n2)CC1 | 59.8%
CCC(C)NC(=O)Cn1c(Nc2cc(C)cc(C)c2)nc(C)cc1=O (stereo not drawn) | 55.4%
CCc1nnc2n1CCN(C(=O)c1nc(-c3ccco3)sc1C)C2 | 21.5%
Nc1nc2c(c(NC(Cn3cccn3)c3ccccc3)n1)CCNCC2 (stereo not drawn) | 75.5%
Cc1cc(C(F)(F)F)nc(C2CCCN2S(C)(=O)=O)n1 (stereo not drawn) | 20.2%
Cc1cnc(N2CC[C@@H]3OC(COCC(=O)N(C)C)CC[C@@H]32)nc1 (stereo partly drawn) | 14.1%
CNC(=O)CCS(=O)(=O)Cc1cc(Cl)c2c(c1)OCCO2 | 15.3%
